The campaign covered roughly 39,000 compounds. About 3,300 (8.5%) were called active. Only a selection was taken, and actives are over-represented in it overall.
test system: HepG2; test: cytotoxicity call (relative viability < 0.9); conditions: 10 µM

Compound	cytotoxicity call
C[C@H](CO)N1C[C@H](C)[C@@H](CN(C)C(=O)Nc2ccc(C(F)(F)F)cc2)Oc2ccc(NC(=O)Cn3cnnn3)cc2CC1=O	inactive
C=CC1=C(C)c2cc3[nH]c(cc4nc(cc5[nH]c(cc1n2)c(C)c5CCC(=O)O)C(CCC(=O)O)=C4C)c(C)c3C=C	active
CCN(CC)C(=O)c1ccc[n+](CC(N)=O)c1	inactive
CC(C)NC(=O)[C@@H]1c2ccccc2C(=O)N(Cc2cc(C(F)(F)F)cc(C(F)(F)F)c2)[C@H]1c1ccc(CO)cc1	inactive
COc1ccc(NC(=O)Nc2ccc3c(c2)CC(=O)N([C@@H](C)CO)C[C@H](C)[C@@H](CN(C)Cc2ccc(C(F)(F)F)cc2)O3)cc1	inactive
O=C(C[C@@H]1CC[C@@H]2[C@H](COC[C@@H](O)CN2S(=O)(=O)c2ccccc2F)O1)NCc1ccccc1F	inactive
CC(C)N1CC[C@@H](CNCc2ccc(Oc3ccccc3)cc2)Oc2c(NC(=O)c3ccncc3)cccc2C1=O	inactive
C[C@@H]1CCCCO[C@H](CN(C)Cc2ccc(C(F)(F)F)cc2)[C@H](C)CN([C@H](C)CO)C(=O)c2cc(NC(=O)C3CCCCC3)ccc2O1	inactive
Cc1noc(C)c1NC(=O)Nc1ccc2c(c1)C(=O)N([C@H](C)CO)C[C@H](C)[C@@H](CN(C)CC1CCCCC1)OCCCC[C@H](C)O2	inactive
O=C(O)c1ccc[nH]1	inactive
C[C@@H]1CN([C@@H](C)CO)C(=O)c2cc(C#Cc3cccnc3)cnc2O[C@@H]1CN(C)Cc1ccc(F)cc1	inactive
C[C@H](CO)N1C[C@H](C)[C@@H](CN(C)C(=O)Nc2cccc3ccccc23)Oc2ccc(NC(=O)CCC(F)(F)F)cc2CC1=O	inactive
Cc1ccc(S(=O)(=O)Nc2cccc3c2O[C@@H](CN(C)S(=O)(=O)c2ccc(F)cc2)[C@H](C)CN([C@@H](C)CO)C3=O)cc1	inactive
C[C@@H]1CN([C@H](C)CO)C(=O)Cc2cc(NC(=O)Nc3cccc4ccccc34)ccc2O[C@@H]1CN(C)CC1CCCCC1	active
C[C@H]1CN([C@@H](C)CO)C(=O)c2cccc(NS(C)(=O)=O)c2O[C@@H]1CN(C)C(=O)Nc1ccccc1	inactive
Clc1ccc(-c2cnc3ccc(-c4ccccc4)cn23)cc1	inactive
C[C@@H]1CN([C@@H](C)CO)C(=O)c2cc(NC(=O)CCC(F)(F)F)ccc2O[C@@H](C)CCCCO[C@@H]1CN(C)Cc1ccc(C(=O)O)cc1	inactive
C[C@H]1CN([C@@H](C)CO)C(=O)c2cc(NC(=O)CCCCCC(=O)Nc3ccccc3N)ccc2O[C@H]1CN(C)C(=O)Nc1ccc(C(F)(F)F)cc1	active
COc1ccc(S(=O)(=O)Nc2ccc3c(c2)C(=O)N([C@H](C)CO)C[C@@H](C)[C@@H](CN(C)Cc2ccc(C(F)(F)F)cc2)OCCCC[C@@H](C)O3)cc1	active
C[C@@H]1CN([C@H](C)CO)C(=O)Cc2cc(NC(=O)Nc3ccc4c(c3)OCO4)ccc2O[C@H]1CN(C)Cc1ccc(Cl)c(Cl)c1	inactive
C[C@H](CO)N1C[C@H](C)[C@H](CN(C)S(=O)(=O)c2ccc3c(c2)OCCCO3)OCc2cn(nn2)CCCC1=O	inactive
CN(C)C(=O)CN1CCC2(CC1)CN(CCn1cccn1)C(=O)CO2	inactive
C[C@H](CO)N1C[C@H](C)[C@@H](CN(C)S(C)(=O)=O)OCCCC[C@H](C)Oc2ccc(NC(=O)c3ccncc3)cc2C1=O	inactive

Compound	cytotoxicity call
CO[C@@H]1CN(C)C(=O)c2ccc(NS(=O)(=O)c3cn(C)cn3)cc2OC[C@@H](C)N(CC2CC2)C[C@H]1C	inactive
C[C@@H]1CN([C@H](C)CO)C(=O)Cc2cc(NC(=O)c3ccncc3)ccc2O[C@H]1CN(C)Cc1ccc(C(=O)O)cc1	inactive
COc1ccc(S(=O)(=O)N(C)C[C@H]2OCCCC[C@H](C)Oc3ccc(NC(=O)Nc4ccc(C(F)(F)F)cc4)cc3C(=O)N([C@@H](C)CO)C[C@H]2C)cc1	inactive
C[C@@H]1CCCCO[C@H](CN(C)C(=O)Nc2ccc(C(F)(F)F)cc2)[C@H](C)CN([C@@H](C)CO)C(=O)c2cc(NC(=O)Nc3cccc4ccccc34)ccc2O1	inactive
CCCCNC(=O)N1C[C@@H]2[C@H](CN)[C@@H]2C1	inactive
CC(C)NC(=O)Nc1ccc2c(c1)C(=O)N([C@@H](C)CO)C[C@H](C)[C@@H](CN(C)C(=O)Nc1ccc(F)cc1)OCCCC[C@@H](C)O2	inactive
C[C@H]1COC(=O)[C@@H](Cc2ccc(F)cc2)CC=CC[C@@H](CC(=O)N[C@H](CO)Cc2ccccc2)C(=O)N1	inactive
C[C@@H]1CCCCO[C@@H](CN(C)Cc2ccc3c(c2)OCO3)[C@H](C)CN([C@H](C)CO)C(=O)c2cc(NC(=O)Nc3ccccc3)ccc2O1	inactive
COc1ccc(NC(=O)Nc2ccc3c(c2)CC(=O)N([C@@H](C)CO)C[C@H](C)[C@@H](CN(C)Cc2ccc(-c4ccccc4)cc2)O3)cc1	inactive
CN(C)CCCN1C(=O)[C@@]2(Cc3ccccc31)c1ccccc1C(=O)N(Cc1ccccc1)[C@H]2c1ccc(CO)cc1	inactive
O=C(NO)c1cn(-c2ccc(C[C@H]3C(=O)O[C@@H](Cc4ccccc4)[C@H]4[C@@H]5C=CCCC=C5CN43)cc2)nn1	active
COc1ccc(CN(C)C[C@@H]2Oc3ccc(NC(=O)Nc4cccc5ccccc45)cc3CC(=O)N([C@H](C)CO)C[C@H]2C)cc1	inactive
CS(=O)(=O)N1CCc2ccc(N)cc2C1	inactive
CCC(=O)N(C)C[C@H]1Oc2ncc(C#C[C@@H](C)O)cc2C(=O)N([C@@H](C)CO)C[C@H]1C	inactive
COc1ccc(CN(C)C[C@H]2OCCCC[C@H](C)Oc3ccc(NC(=O)Nc4ccc(OC)cc4)cc3C(=O)N([C@H](C)CO)C[C@@H]2C)cc1	active
C[C@H](CO)N1C[C@H](C)[C@@H](CN(C)Cc2ccc(Oc3ccccc3)cc2)Oc2ccc(NS(=O)(=O)c3ccccc3)cc2C1=O	inactive
CC(C)/C=C1\CC/C(=C\c2ccc(C(F)(F)F)cc2)C1=O	active
Cc1ccc(S(=O)(=O)Nc2ccc3c(c2)C(=O)N([C@H](C)CO)C[C@H](C)[C@@H](CN(C)S(=O)(=O)c2ccc(F)cc2)OCCCC[C@H](C)O3)cc1	inactive
C[C@@H]1CCCCO[C@H](CN(C)Cc2ccncc2)[C@H](C)CN([C@@H](C)CO)C(=O)c2cc(NC(=O)NC3CCCCC3)ccc2O1	active
C=CC1=C(C)C2=NC/1=C\C1=NC(=C\C3=NC(=C\C4=NC(=C\2)/C(C)=C4CCC(=O)O)/C(CCC(=O)O)=C3C)/C(C=C)=C1C	inactive
C[C@H](CO)N1C[C@H](C)[C@H](CN(C)CC2CCCCC2)OCCCC[C@H](C)Oc2ccc(NS(=O)(=O)c3ccc(F)cc3)cc2C1=O	active
Cc1ccc2c(c1)C(=O)C[C@@H](c1ccc(Cl)cc1Cl)O2	inactive

Reference: the antibiotic and cytotoxicity screens of Wong et al. (2023)
